Assay [1] can be described thus: antimalarial activity against Dd2 strain (AID 2302;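 active means growth inhibition above 50% at the single 2 µM test dose, taken to imply half-maximal potency below 2 µM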;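 further: 0% = DMSO untreated growth and 100% = chloroquine plus artemisinin killed control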). As to conditions: P. falciparum Dd2 in RBCs, LDH growth readout, 72 h; at 2 µM; hits give high values.
Assay [2] is described as follows: HepG2 cytotoxicity, primary screen, cytotoxicity control for P. falciparum antimalarial project, cell-based, ATP luminescence (AID 2303;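 active means inhibition above 50%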;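 further: 0% = DMSO wells and 100% = digitonin-killed cells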). The settings on record: HepG2 viability, 24-48 h, at 10 µM, hits give high values.
Assay [3] has as its target L-lactate dehydrogenase (Plasmodium falciparum (isolate CDC / Honduras)) (UniProt Q27743). Briefly: PfLDH activity inhibition – cell lysate, 3D7 strain, counter-screen for P. falciparum growth inhibition project (AID 2304).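 Further: 0% = vehicle and 100% = reference inhibitor.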 The settings on record: P. falciparum 3D7 crude extract, LDH APAD/NBT absorbance; at 2 µM; hits give high values.
The nature of assay [4]: inhibition of 3D7 malaria parasite growth – strain 3D7 (AID 2306).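 Further: 0% = DMSO wells and 100% = chloroquine plus artemisinin control wells.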 The settings on record: P. falciparum 3D7 erythrocytic growth, LDH absorbance, 72 h; at 2 µM; hits give high values.
Assay [5] addresses Calcium-dependent protein kinase 1 (Plasmodium falciparum (isolate 3D7)) (UniProt P62344). In words: PfCDPK1 kinase inhibitors, biochemical, TCAMS library (AID 1159585; cut-off not given, nearly all actives have IC50 up to about 0.98 µM;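 further: inhibitors leave more ATP so luminescence rises with inhibition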). As to conditions: recombinant PfCDPK1, Kinase-Glo ATP depletion luminescence.
The target in assay [6] is Plasmodium falciparum protein kinase 6 (PK6, PF3D7_1337100) (UniProt Q8IDW1). In words: PfPK6 kinase inhibitors, biochemical, TCAMS library (AID 1159586). The settings on record: recombinant PfPK6, Kinase-Glo ATP depletion luminescence.
Assay [7] addresses Protein kinase 7 (PK7), Plasmodium falciparum 3D7 (PF3D7_0213400) (UniProt Q7YTF7). In words: inhibition of Plasmodium PK7 catalytic activity – biochemical, TCAMS antimalarial set, Kinase-Glo luminescence (AID 1159587). The settings on record: recombinant PfPK7, Kinase-Glo ATP depletion luminescence.
The target of assay [8] is Calcium-dependent protein kinase 4 (Plasmodium falciparum (isolate 3D7)) (UniProt Q8IBS5). Briefly: PfCDPK4 kinase inhibitors, biochemical, TCAMS library (AID 1159588; cut-off not given, nearly all actives have IC50 up to about 0.91 µM). The settings on record: recombinant PfCDPK4, Kinase-Glo ATP depletion luminescence.

Unmarked numbers belong to inactive results. For part of these data: Potency and affinity values are given separately. The source made the active and inactive calls. Unless noted, how the calls were made is not given here.

The values that follow come from PubChem BioAssay.

Sequence of Protein kinase 7 (PK7), Plasmodium falciparum 3D7 (PF3D7_0213400) (Q7YTF7 1-343): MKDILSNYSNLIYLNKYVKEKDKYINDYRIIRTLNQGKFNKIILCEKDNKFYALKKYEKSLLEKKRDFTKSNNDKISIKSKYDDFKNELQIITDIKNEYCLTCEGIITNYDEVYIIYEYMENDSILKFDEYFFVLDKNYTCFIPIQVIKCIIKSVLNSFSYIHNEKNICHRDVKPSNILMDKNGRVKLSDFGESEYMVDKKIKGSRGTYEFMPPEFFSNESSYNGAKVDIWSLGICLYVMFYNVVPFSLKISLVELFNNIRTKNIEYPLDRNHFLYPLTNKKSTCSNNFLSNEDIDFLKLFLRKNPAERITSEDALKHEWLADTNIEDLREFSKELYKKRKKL
Sequence of Calcium-dependent protein kinase 1 (Plasmodium falciparum (isolate 3D7)) (P62344 whole entry, looked up): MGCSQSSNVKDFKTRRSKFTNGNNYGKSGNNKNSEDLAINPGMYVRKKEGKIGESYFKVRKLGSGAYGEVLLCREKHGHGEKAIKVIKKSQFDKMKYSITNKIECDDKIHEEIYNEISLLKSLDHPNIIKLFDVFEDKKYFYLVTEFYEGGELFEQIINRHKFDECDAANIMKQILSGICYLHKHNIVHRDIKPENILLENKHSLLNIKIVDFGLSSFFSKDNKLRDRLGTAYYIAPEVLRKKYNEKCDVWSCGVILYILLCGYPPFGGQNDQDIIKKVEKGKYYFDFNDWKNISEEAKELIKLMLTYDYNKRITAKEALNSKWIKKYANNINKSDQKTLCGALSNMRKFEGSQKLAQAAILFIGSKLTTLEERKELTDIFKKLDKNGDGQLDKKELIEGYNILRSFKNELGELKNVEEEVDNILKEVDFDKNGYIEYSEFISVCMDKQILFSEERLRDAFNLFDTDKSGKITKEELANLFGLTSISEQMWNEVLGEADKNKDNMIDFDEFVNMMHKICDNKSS
Sequence of L-lactate dehydrogenase (Plasmodium falciparum (isolate CDC / Honduras)) (Q27743 whole entry, looked up): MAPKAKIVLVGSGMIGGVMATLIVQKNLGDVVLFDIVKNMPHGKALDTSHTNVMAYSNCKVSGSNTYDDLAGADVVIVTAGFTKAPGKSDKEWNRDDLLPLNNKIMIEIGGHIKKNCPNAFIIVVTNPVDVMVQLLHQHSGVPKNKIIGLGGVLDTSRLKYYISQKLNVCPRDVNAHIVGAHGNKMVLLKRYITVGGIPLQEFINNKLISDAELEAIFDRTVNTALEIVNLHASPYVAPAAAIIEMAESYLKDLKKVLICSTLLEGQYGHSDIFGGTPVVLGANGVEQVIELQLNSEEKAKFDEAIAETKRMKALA
Sequence of Plasmodium falciparum protein kinase 6 (PK6, PF3D7_1337100) (Q8IDW1 1-305): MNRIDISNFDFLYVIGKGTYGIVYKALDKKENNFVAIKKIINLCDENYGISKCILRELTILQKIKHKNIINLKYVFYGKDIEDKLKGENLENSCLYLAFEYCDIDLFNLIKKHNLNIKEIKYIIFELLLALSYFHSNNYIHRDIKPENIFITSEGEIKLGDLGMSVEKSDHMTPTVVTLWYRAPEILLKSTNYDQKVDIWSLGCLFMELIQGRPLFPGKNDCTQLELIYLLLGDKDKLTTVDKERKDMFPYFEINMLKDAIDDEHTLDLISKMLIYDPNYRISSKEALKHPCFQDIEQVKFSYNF
Sequence of Calcium-dependent protein kinase 4 (Plasmodium falciparum (isolate 3D7)) (Q8IBS5 whole entry, looked up): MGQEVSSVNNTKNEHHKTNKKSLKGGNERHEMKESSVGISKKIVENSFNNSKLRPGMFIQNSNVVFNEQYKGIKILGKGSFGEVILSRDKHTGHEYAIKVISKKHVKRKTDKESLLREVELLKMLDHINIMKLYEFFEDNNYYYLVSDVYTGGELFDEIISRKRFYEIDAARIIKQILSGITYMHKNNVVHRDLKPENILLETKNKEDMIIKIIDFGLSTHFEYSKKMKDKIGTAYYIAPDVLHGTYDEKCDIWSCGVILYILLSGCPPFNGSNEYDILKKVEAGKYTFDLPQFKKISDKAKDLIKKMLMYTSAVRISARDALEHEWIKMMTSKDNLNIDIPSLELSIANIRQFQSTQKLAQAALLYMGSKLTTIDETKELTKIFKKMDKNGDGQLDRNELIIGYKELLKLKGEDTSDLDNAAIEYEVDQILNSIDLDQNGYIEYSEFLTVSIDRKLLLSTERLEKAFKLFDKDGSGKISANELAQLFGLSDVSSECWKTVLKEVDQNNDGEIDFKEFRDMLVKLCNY

Regarding `Cc1nn(CC(C)C)c2sc(C(=O)N3CCN(S(=O)(=O)c4ccc(C#N)cc4)CC3)cc12`, the growth inhibition in assay [1] and in assay [4] was 99% (active) each time. Besides, the values for the inhibition in assay [2] and in assay [3] were 14% and -2%, respectively. The outcome in assay [5], in assay [6], in assay [7] and in assay [8] was inactive.

As for `CN1CCN(Cc2cc3cc(NC(=O)/C=C/c4cccc(Cl)c4)ccc3s2)CC1`, the growth inhibition was 72% (active) in assay [1] and 100% (active) in assay [4]. In addition, the inhibition in assay [2] is 54% (active); in assay [3], 1%. Also, the result in assay [5], in assay [6], in assay [7] and in assay [8] was inactive.

`CC(C)N1CCC(Oc2ccc(CN3CCN(C(c4ccccc4)c4ccc(Cl)cc4)CC3)cc2)CC1` (stereo not drawn): the growth inhibition is 46% in assay [1] and 97% (active) in assay [4]. Besides, the inhibition in assay [2] was 44%; in assay [3], 4%. In addition, the result in assay [5], in assay [6], in assay [7] and in assay [8] was inactive.

For the molecule `Cc1[nH]c(C)c(-c2ccc(-c3ccc(C#N)cc3)nc2)c(=O)c1Br`, the growth inhibition in assay [1] is 87% (active); in assay [4], 97% (active). For the same molecule, the results for the inhibition in assay [2] and in assay [3] were 5% and 7%, respectively. In addition, the result in assay [5], in assay [6], in assay [7] and in assay [8] was inactive.

As for `CN1CCCC1CCOc1ccc2c(c1)N(C(=O)Nc1cc(Br)cc(C(F)(F)F)c1)CC2` (stereo not drawn), the growth inhibition is 97% (active) in assay [1] and 102% (active) in assay [4]. Further, the values for the inhibition in assay [2] and in assay [3] were 13% and -6%, respectively. For the same molecule, the outcome in assay [5], in assay [6], in assay [7] and in assay [8] was inactive.

On to `COc1ccc2nccc([C@@H](O)CN3CCC(NCc4ccc5cccc(O)c5n4)CC3)c2n1`, for which the growth inhibition in assay [1] is 13%; in assay [4], 94% (active). Further, the results for the inhibition in assay [2] and in assay [3] were 8% and 2%, respectively. Further, the result in assay [5], in assay [6], in assay [7] and in assay [8] was inactive.

For the molecule `CCn1c(-c2nonc2N)nc2cnc(Oc3cccc(NC(=O)c4ccc(OCCN5CCCC5)cc4)c3)cc21`, the figures for the growth inhibition in assay [1] and in assay [4] were 1% and 92% (active), respectively. Besides, the values for the inhibition in assay [2] and in assay [3] were 25% and 2%, respectively. The outcome in assay [5], in assay [6], in assay [7] and in assay [8] was inactive.

Turning to `Nc1c(Cl)cc(C(O)CNCCCCCCOCCc2ccc(CO)s2)cc1Cl` (stereo not drawn), the figures for the growth inhibition in assay [1] and in assay [4] were 71% (active) and 86% (active), respectively. Besides, the inhibition in assay [2] was 1%; in assay [3], -2%. Moreover, the result in assay [5], in assay [6], in assay [7] and in assay [8] was inactive.

In the case of `Cc1ccc(NC(=O)c2ccc3ncccc3c2)cc1OC1CCN(Cc2ccc(F)cc2)C1` (stereo not drawn), the growth inhibition is 28% in assay [1] and 83% (active) in assay [4]. Further, the inhibition is 11% in assay [2] and 3% in assay [3]. Moreover, the result in assay [5], in assay [6], in assay [7] and in assay [8] was inactive.

Regarding `COC(=O)c1cccc(CNCc2ccc(-c3cccc(-c4nc5c(C)cccc5[nH]4)c3)cc2)c1`, the values for the growth inhibition in assay [1] and in assay [4] were 84% (active) and 102% (active), respectively. For the same molecule, the inhibition in assay [2] is -7%; in assay [3] it was 7%. The result in assay [5], in assay [6], in assay [7] and in assay [8] was inactive.

`COc1ccc(CNC2Cc3ccccc3C2)cc1-c1ccc(S(=O)(=O)NCCN2CCCC2)c(F)c1`: the growth inhibition in assay [1] is 69% (active); in assay [4], 101% (active). The inhibition in assay [2] is 44%; in assay [3], -6%. The result in assay [5], in assay [6], in assay [7] and in assay [8] was inactive.

Consider `COCCNCc1cccc(-c2cc3nccc(Nc4ccc(Oc5ccccc5)cc4)c3cc2Cl)c1`, for which the growth inhibition in assay [1] and in assay [4] was 99% (active) throughout. Moreover, the inhibition in assay [2] is -8%; in assay [3], 1%. For the same molecule, the result in assay [5], in assay [6], in assay [7] and in assay [8] was inactive.

Consider `CC(C)OC(=O)c1ccc(NC(=O)N[C@@H](Cc2ccc(O)cc2)C(=O)NC2C[C@H]3CC[C@@H](C2)N3Cc2ccccc2)cc1` (stereo partly drawn), for which the growth inhibition in assay [1] is 19%; in assay [4] it was 92% (active). Also, the inhibition was 0% in assay [2] and -5% in assay [3]. For the same molecule, the outcome in assay [5], in assay [6], in assay [7] and in assay [8] was inactive.

For `O=C(Nc1ccc(N2CCCCC2)c(Cl)c1)c1ccco1`, the growth inhibition in assay [1] is 95% (active); in assay [4] it was 96% (active). For the same molecule, the inhibition in assay [2] is -1%; in assay [3], -6%. For the same molecule, the result in assay [5], in assay [6], in assay [7] and in assay [8] was inactive.

On to `N=C1C=C(N)C(=O)c2ccccc21`, for which the results for the growth inhibition in assay [1] and in assay [4] were 85% (active) and 81% (active), respectively. The figures for the inhibition in assay [2] and in assay [3] were 99% (active) and -2%, respectively. Further, the result in assay [5], in assay [6], in assay [7] and in assay [8] was inactive.

On to `CCNc1cc(C(=O)N[C@@H](Cc2ccc(Cl)cc2)[C@H](O)CNC2CCCCC2)cc(N2CCCCS2(=O)=O)c1`, for which the growth inhibition in assay [1] was 99% (active); in assay [4] it was 98% (active). The inhibition in assay [2] is 6%; in assay [3] it was -1%. Further, the result in assay [5], in assay [6], in assay [7] and in assay [8] was inactive.

For `NCc1ccc(CNCc2cccc(-c3cccc(-c4nc5ccc(F)cc5[nH]4)c3)c2)cc1`, the growth inhibition was 34% in assay [1] and 101% (active) in assay [4]. The figures for the inhibition in assay [2] and in assay [3] were 15% and -2%, respectively. For the same molecule, the outcome in assay [5], in assay [6], in assay [7] and in assay [8] was inactive.

Regarding `O=C(Nc1ccccc1)c1cccc(Nc2nccc(Nc3ccc(Oc4ccccc4)cc3)n2)c1`, the growth inhibition was 11% in assay [1] and 98% (active) in assay [4]. The inhibition is 6% in assay [2] and -1% in assay [3]. The outcome in assay [5], in assay [6], in assay [7] and in assay [8] was inactive.

In the case of `CNc1nc(NN=Cc2cc3c(cc2[N+](=O)[O-])OCO3)nc(Nc2cccc(C(F)(F)F)c2)n1`, the values for the growth inhibition in assay [1] and in assay [4] were 60% (active) and 101% (active), respectively. The inhibition was -1% in assay [2] and 2% in assay [3]. In addition, the result in assay [5], in assay [6], in assay [7] and in assay [8] was inactive.

`COc1ccc2ncc(F)c(CCN3C[C@H](CNCc4ccccc4)[C@H](O)C3)c2n1`: the growth inhibition in assay [1] is 22%; in assay [4], 89% (active). Further, the values for the inhibition in assay [2] and in assay [3] were 19% and 8%, respectively. Also, the outcome in assay [5], in assay [6], in assay [7] and in assay [8] was inactive.

Turning to `Fc1ccccc1C=NNc1ccnc2ccccc12`, the growth inhibition was 26% in assay [1] and 94% (active) in assay [4]. Besides, the inhibition was 8% in assay [2] and 0% in assay [3]. Moreover, the result in assay [5], in assay [6], in assay [7] and in assay [8] was inactive.
